The list is not random: actives were taken first. Their share in the collection is about 3.1%.
3CLpro inhibitor: SARS-CoV 3CLpro protease inhibition. recombinant SARS-CoV 3CLpro, quenched FRET peptide cleavage. inhibition, % at 6 µM. actives 0.14% (n = 290,000). AID 1706; in the data active = inhibition above about 12%
FadD28 FP inh: blocks FadD28 binding to the bisubstrate probe | fluorescence polarization | inhibition, % at 12.5 µM | actives 0.22% (n = 360,000); in the data active = inhibition above about 8.5%, passing the limit was not always enough; inconclusive = no clear call, values can overlap the other calls
GDH-TPI counter-1: inhibits GDH-TPI coupling enzymes, artifact for Mtb FBA screen. GDH-TPI coupled enzyme counterscreen, NADH absorbance. inhibition, % at 4.8 µM. actives 1.2% (n = 360,000). AID 588335; in the data active = inhibition above about 30%;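 also: 0% = DMSO wells and 100% = wells lacking the enzyme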
BioA inh: inhibitors of Mycobacterium tuberculosis BioA enzyme. purified M. tuberculosis BioA enzyme, plate reader. inhibition, % at 9.99 µM. actives 0.096% (n = 360,000). AID 602481; in the data active = inhibition above about 40%; inconclusive = no clear call, values can overlap the other calls
FBA Mtb inh: inhibits M. tuberculosis FBA enzyme; P9WQA3; purified M. tuberculosis FBA, fluorescence read-out; inhibition, % at 1 µM; actives 2.3% (n = 360,000);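 also: 0% = vehicle and 100% = reference inhibitor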
Target sequence (P9WQA3 whole entry, looked up): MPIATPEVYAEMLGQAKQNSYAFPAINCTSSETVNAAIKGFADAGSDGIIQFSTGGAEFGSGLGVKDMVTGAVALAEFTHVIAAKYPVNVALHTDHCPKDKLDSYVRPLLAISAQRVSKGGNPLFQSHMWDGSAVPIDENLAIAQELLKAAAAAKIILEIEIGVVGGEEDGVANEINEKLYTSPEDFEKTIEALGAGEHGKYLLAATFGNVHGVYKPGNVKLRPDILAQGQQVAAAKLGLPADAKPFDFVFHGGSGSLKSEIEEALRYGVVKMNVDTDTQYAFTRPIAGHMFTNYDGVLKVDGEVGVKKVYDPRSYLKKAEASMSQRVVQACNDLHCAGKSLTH
Mtb FBA confirm: Mtb FBA inhibition, confirmed; shares compounds with FBA Mtb inh; purified M. tuberculosis FBA, fluorescence read-out; inhibition, % at 1 µM; actives 78% (n = 5,600); AID 651616;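 also: 0% = vehicle wells and 100% = reference inhibitor wells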
GDH-TPI counter-2: counter-screen for M. tuberculosis FBA inhibitors: GDH-TPI coupled enzyme inhibition; shares compounds with FBA Mtb inh; GDH-TPI coupled enzyme counterscreen, fluorescence; inhibition, % at 1 µM; actives 81% (n = 5,600); AID 652141; in the data active = inhibition above about 10%
An asterisk follows results filed as active; ? = inconclusive; · = no result given; + = active, no number. Rule as the data show it, unless noted: active = inhibition above about 27%; inactive = the rest.

SMILES	3CLpro inhibitor	FadD28 FP inh	GDH-TPI counter-1	BioA inh	FBA Mtb inh	Mtb FBA confirm	GDH-TPI counter-2
Cc1cccc(C(=O)O)c1O	·	1.7	0.7	-1.3	38.4*	87.4*	51.5*
CC(NC(=O)c1cc(=O)[nH]c2ccccc12)c1ccccc1 (stereo not given)	4.3	-0.6	1.9	0.5	4.0	·	·
COC(=O)c1c(-c2ccc(OC)cc2)sc2cc3c(cc12)OCO3	·	-3.8	8.4	-1.7	31.7*	72.3*	77.5*
O=C(Nc1nc2c(F)cccc2s1)C1CC1	-4.0	-4.2	-5.8	-1.7	-5.2	·	·
C[C@@H]1CN([C@H](C)CO)C(=O)c2cc(NC(=O)C3CC3)ccc2O[C@H]1CN(C)S(=O)(=O)c1cccs1	·	·	·	11.6	·	·	·
O=C(COc1ccccc1)NCc1ccccc1	2.2	·	-6.7	-0.5	1.9	·	·
COP(=O)(OC)c1nc(-c2ccccc2)oc1NCc1ccccc1	-1.6	-1.0	4.8	·	106.7*	86.0*	69.5*
CCN1CCSc2ccc(C(=O)NCc3ccccc3F)cc21	-3.4	-0.7	12.0	-1.0	86.9*	+	+
O=S(=O)(O)c1cc(O)c2cc(Nc3ccccc3)ccc2c1	·	28.1*	17.0	4.3	47.7*	90.9*	97.6*
CCN1c2ccccc2-c2nc3ccccc3n2C1c1ccncc1 (stereo not given)	-4.3	-4.1	12.4	0.7	13.6	·	·
O=C(Nc1nc(-c2cccc3ccccc23)cs1)c1ccc2c(c1)S(=O)(=O)c1ccccc1C2=O	0.6	0.4	9.2	-1.1	7.1	·	·
C[C@@H]1CN([C@H](C)CO)C(=O)c2cc(C#CCN(C)C)cnc2O[C@H]1CN(C)C(=O)NC1CCCCC1	·	·	·	-0.4	·	·	·
Nn1c(SCc2ccccc2F)nnc1-c1ccccn1	0.4	-0.8	9.2	0.4	42.2*	81.2*	70.7*
COc1ccc2c(COC(=O)CCS(=O)(=O)c3ccc(C)cc3)cc(=O)oc2c1	·	-0.8	9.1	-2.8	106.6*	30.2*	25.8*
CC(C)NC(=O)N(C)C[C@H]1OCCCC[C@@H](C)Oc2ccc(NC(=O)CCCN(C)C)cc2C(=O)N([C@@H](C)CO)C[C@H]1C	·	·	·	-3.0	·	·	·
C[C@@H]1CCCCO[C@H](CN(C)C(=O)Nc2cccc3ccccc23)[C@H](C)CN([C@@H](C)CO)C(=O)c2cc(N(C)C)ccc2O1	·	·	·	2.6	·	·	·
Cc1ccc(C)c(S(=O)(=O)Nc2ccccc2C(=O)Nc2ccc(S(=O)(=O)Nc3ncccn3)cc2)c1	-1.0	-1.7	-1.6	-1.1	106.5*	+	+
CCNC(=O)/C(C#N)=C/c1c(N2CCN(c3ccccc3)CC2)nc2ccccn2c1=O	-1.1	-1.6	9.0	2.9	49.5*	26.6	17.4*
COc1ccc(-c2cc3nc(-c4ccccc4)cc(N4CCC(O)CC4)n3n2)cc1	-2.8	-2.8	11.8	·	79.7*	39.0*	27.0*
CC(Oc1ccc2c3c(c(=O)oc2c1)CCCC3)C(=O)NCC(O)c1ccccc1 (stereo not given)	4.8	0.2	18.8	-2.5	50.4*	165.4*	117.3*
Cc1ccc(C2Oc3ccccc3C3=C2C(c2cccs2)n2ncnc2N3)cc1 (stereo not given)	9.2	0.3	6.3	-0.3	2.9	·	·
NNC(=O)c1[nH]c2ccc([N+](=O)[O-])cc2c1-c1ccccc1	1.8	-1.5	7.3	-8.7	-1.7	·	·
O=C(NCc1ccco1)c1cc2cc3ccc(Cl)cc3nc2o1	-3.3	-0.6	22.4	-0.2	2.2	·	·
C[C@H]1CN([C@@H](C)CO)C(=O)Cc2cc(NS(=O)(=O)c3ccc(Cl)cc3)ccc2O[C@@H]1CN(C)S(C)(=O)=O	·	·	·	-2.1	·	·	·
CCc1cc(=O)oc2cc(OCC(=O)N3CC[C@@]4(O)CCCC[C@H]4C3)ccc12	2.8	0.5	28.4	-1.2	30.3*	64.2*	48.4*
SMILES	3CLpro inhibitor	FadD28 FP inh	GDH-TPI counter-1	BioA inh	FBA Mtb inh	Mtb FBA confirm	GDH-TPI counter-2
O=C(CCN1C(=O)c2cccc3cccc(c23)C1=O)NCc1cccnc1	2.6	-2.0	20.4	·	34.9*	2.4	-3.8
O=C(/C=C/c1ccc([N+](=O)[O-])cc1)NCc1cccnc1	4.1	-2.3	12.8	·	-1.4	·	·
Cc1ccc2nc(-c3ccc(NC(=O)COC(=O)c4ccc(=O)[nH]c4)cc3)sc2c1	-0.5	0.0	8.6	·	38.7*	39.3*	29.8*
CCOc1cc(Br)cc(/C=C2\SC(=Nc3ccccc3)NC2=O)c1O	4.3	1.2	9.4	0.0	-5.2	·	·
Cc1cc(C(=O)N/N=C/c2ccccc2Br)no1	4.8	-1.4	9.8	3.7	-0.2	·	·
COc1c2ccoc2nc2c(OC)cccc12	-2.6	-1.0	14.2	-1.2	55.2*	112.8*	97.0*
COc1ccc2c(c1)c1c(c(=O)n(-c3ccc(C)cc3)c(=O)n1CC(=O)NCC1CCCO1)n2C (stereo not given)	·	-3.8	-14.6	-0.1	28.8*	38.2*	26.6*
CC(C)NC(=O)N(C)C[C@H]1OCCCC[C@H](C)Oc2ccc(NS(=O)(=O)c3cn(C)cn3)cc2C(=O)N([C@@H](C)CO)C[C@@H]1C	·	·	·	-0.7	·	·	·
CS(=O)(=O)N1C[C@@H](O)COC[C@H]2O[C@@H](CC(=O)NCc3ccccc3)CC[C@@H]21	·	·	·	-0.2	·	·	·
Cc1cccn2c(=O)c3cc(C(=O)NCc4ccco4)c(=N)n(CCc4ccccc4)c3nc12	2.6	-3.1	3.9	·	53.2*	89.8*	81.2*
CC(C)N1CC(O)=C(c2nc3ccccc3c(=O)[nH]2)C1=N	0.6	0.3	10.2	·	43.9*	+	170.2*
COc1ccc(-c2[nH]ncc2C2N=C(N)Nc3nc4ccccc4n32)cc1 (stereo not given)	-2.9	-3.1	-0.6	4.1	33.9*	70.0*	51.9*

High-throughput results: PubChem, several laboratories
